Key:
Type in all cases: functional
[1] = target: Solute carrier family 2, facilitated glucose transporter member 1 (Homo sapiens) (UniProt P11166); test: ST_JUDE_LEISH: Cytotoxicity at 2uM final concentration against transgenic Leishmania Mexicana promastigotes LmGLUT1 that are glucose transport deficient and complemented with the human glucose transporter GLUT1. Activity is measured by DNA content using SYBR green in vitro
[2] = target: Hexose transporter 1 (Plasmodium falciparum) (UniProt O97467); test: ST_JUDE_LEISH: Cytotoxicity at 2uM final concentration against transgenic Leishmania Mexicana promastigotes LmPfHT that are glucose transport deficient and complemented with the Plasmodium falciparum hexose transporter. Activity is measured by DNA content using SYBR green in vitro
[3] = target: Glucose transporter (Leishmania mexicana) (UniProt O61059); test: ST_JUDE_LEISH: Cytotoxicity at 2uM final concentration against transgenic Leishmania Mexicana promastigotes LmGT2 that are glucose transport deficient and complemented with the L. Mexicana glucose transporter 2. Activity is measured by DNA content using SYBR green in vitro

Sequence of Solute carrier family 2, facilitated glucose transporter member 1 (Homo sapiens) (P11166 whole entry): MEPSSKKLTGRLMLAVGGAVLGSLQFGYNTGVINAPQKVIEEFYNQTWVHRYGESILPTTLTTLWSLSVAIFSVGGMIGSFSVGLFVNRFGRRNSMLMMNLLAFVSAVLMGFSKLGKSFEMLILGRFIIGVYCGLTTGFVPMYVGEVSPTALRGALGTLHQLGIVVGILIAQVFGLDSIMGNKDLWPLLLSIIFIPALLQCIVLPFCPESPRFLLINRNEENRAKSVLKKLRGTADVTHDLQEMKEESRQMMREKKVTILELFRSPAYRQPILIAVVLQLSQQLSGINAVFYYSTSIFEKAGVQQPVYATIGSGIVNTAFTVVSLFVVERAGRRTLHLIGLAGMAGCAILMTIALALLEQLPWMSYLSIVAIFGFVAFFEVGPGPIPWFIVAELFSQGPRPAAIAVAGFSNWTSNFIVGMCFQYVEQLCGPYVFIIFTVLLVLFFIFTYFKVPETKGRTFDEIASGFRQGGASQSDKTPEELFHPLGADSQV

Row | SMILES | inhibition [1] [%] | inhibition [2] [%] | inhibition [3] [%]
1 | CC(Cc1ccc(-c2nc3ccccc3[nH]2)cc1)NCC(O)c1cccc(C(F)(F)F)c1 (stereo unspecified) | 1.35 | -1.73 | -0.37
2 | COc1ccc2[nH]cc(C3=CCN(CC4CC4C(=O)c4ccccc4)CC3)c2n1 (stereo unspecified) | 12.6 | 14.6 | 11.3
3 | COc1cccc(C(=O)C2CC2CN2CC=C(c3c[nH]c4cccc(Br)c34)CC2)c1 (stereo unspecified) | 1.59 | 1.08 | -0.34
4 | CC(=O)C1(c2ccccc2)CCN(CCC2(c3ccc(Cl)c(Cl)c3)CN(C(=O)c3cccc(Cl)c3)CCO2)CC1 (stereo unspecified) | -0.25 | -2.92 | -1.43
5 | O=C(NC1CCC(CN2CCC(c3c[nH]c4ccccc34)CC2)CC1)c1cc2cccc([N+](=O)[O-])c2[nH]1 (stereo unspecified) | -2.16 | 2.66 | -0.94
6 | CN1CC=C(c2c[nH]c3ccc(Sc4ccccc4)cc23)CC1 | 1.74 | 2.9 | 3.42
7 | CC[C@H]1CN2CC[C@@H]1C[C@H]2[C@H](O)c1cc(N2CCCC(C)(C)C2)nc2ccc(OC)cc12 | 0.42 | -0.61 | 0.37
8 | CCN(CC)CCOC(=O)C(OC)(c1ccccc1)c1ccccc1 | 0.95 | 3 | 1.83
9 | CC(Cc1ccc(NC(=O)[C@@H](C)NCCc2cccc(Cl)c2)cc1)NCCc1cccc(Cl)c1 (stereo partly specified) | 0.67 | 2.55 | 2.1
10 | CCCc1c(C(=O)NC2CCC(CN3CCC(c4c[nH]c5ccccc45)CC3)CC2)cnn1-c1ccccc1 (stereo unspecified) | 3.14 | 1.15 | 1.83
11 | C[C@H](Cc1ccc(OCCCCCCOc2ccccc2)cc1)NC[C@@H](O)c1cc(Br)no1 | 2.44 | 0.72 | -0.07
12 | Oc1cccc(C2CCCN(Cc3cccc4cc[nH]c34)C2)c1 (stereo unspecified) | 2.13 | 4 | 3.75
13 | CN1CC=C(c2c[nH]c3ccc(OC(=O)c4ccccc4)cc23)C1 | 0.69 | 0.43 | 1
14 | COc1ccc(CC(C)NCC(O)c2cccc(C(F)(F)F)c2)cc1F (stereo unspecified) | 1.15 | 1.15 | 0.11
15 | N#Cc1ccc(N(CC(=O)NCCc2ccccc2)CC2CC2)c2ccccc12 | 1.68 | 0.73 | 0.87
16 | NCc1ccc(-c2ccccc2CN(C(=O)Nc2ccccc2)C2CCN(Cc3ccccc3)CC2)cc1 | 2.32 | 1.83 | -3.48

Row | SMILES | inhibition [1] [%] | inhibition [2] [%] | inhibition [3] [%]
17 | Cc1[nH]c2ccc([N+](=O)[O-])cc2c1C1=CCN(C)CC1 | 1.47 | 1.63 | 2.86
18 | c1ccc2c(NCCCCCCNc3c4ccccc4nc4ccccc34)c3ccccc3nc2c1 | 5.54 | 6.29 | 4.31
19 | C=Cc1cc(OC)c2c(c1)c(=O)oc1c2cc(OC)c2c(O)ccc([C@H]3O[C@H]([C@H](C)O)[C@H](O)[C@H]3O)c21 | 12.1 | 32.6 | 8.58
20 | O=C1Nc2cccc3c2C1(CCCCCN1CC=C(c2c[nH]c4ccccc24)CC1)CCC3 (stereo unspecified) | 14.1 | 10.6 | 12.8
21 | COc1ccc2[nH]cc(C3=CCN(Cc4ccccc4)CC3)c2c1 | 3.41 | 2.34 | 2.21
22 | CC[C@H]1CN2CC[C@H]1C[C@H]2C(O)c1cc(OC)nc2ccccc12 (stereo partly specified) | -0.41 | 0.13 | -0.23
23 | Cn1c(C2CC3CCC(C2)N3CC2CCC(NC(=O)/C=C/c3ccc(Cl)c(Cl)c3)CC2)nc2ccccc21 (stereo unspecified) | 4.11 | 3.19 | 2.69
24 | CN(c1cc(NC(=O)c2ccc(F)cc2)ccn1)C1CCN(Cc2ccc(C#N)cc2)CC1 | 2.42 | 2.29 | 4.46
25 | COC(=O)C(C)(C)c1ccc(CC(C)NCC(O)c2cccc(C(F)(F)F)c2)cc1 (stereo unspecified) | 10.5 | 6.92 | 9.96
26 | COC(=O)c1ccc(CC(C)NCC(O)c2cccc(OCc3ccccc3)c2)cc1 (stereo unspecified) | 7.34 | 7.31 | 8.15
27 | CC1=CC(=O)[C@@H](O)[C@]2(C)[C@H]3[C@@]4(O)OC[C@@]35[C@@H](C[C@@H]12)OC(=O)C[C@H]5[C@@H](C)[C@H]4O | 7.27 | 2.51 | 0.79
28 | Oc1ccccc1CNCC(O)c1cc(C(F)(F)F)cc(C(F)(F)F)c1 (stereo unspecified) | 6.65 | 5.51 | 4.91
29 | O=C1NCN(c2ccc(O)cc2)C12CCN(CCCC(c1ccc(F)cc1)c1ccc(F)cc1)CC2 | 3.87 | 3.34 | 3.43
30 | COc1cc(C=CC(=O)NC2CCC(CN3CCC(c4c[nH]c5ccccc45)CC3)CC2)cc(OC)c1 (stereo unspecified) | -1.01 | -2.18 | -3.65
31 | O=C(NCc1ccc(S(=O)(=O)N2CCC(CN3CCC(c4c[nH]c5ccccc45)CC3)CC2)s1)c1ccccc1 | 3.85 | 3.63 | 3.02
32 | N=c1c2c(n(Cc3ccc(Cl)cc3Cl)c3c1CCC3)CCCC2 | 17.8 | 26.7 | 6.7

Source: ChEMBL document CHEMBL3433997, “St. Jude Leishmania screening dataset” (2016)
